From PubChem BioAssay AID1566 (Sanford-Burnham Center for Chemical Genomics, 2009)
Out of some 290,000 compounds screened, about 1,800 (0.62%) were called active. No stated cut-off is given here; in the data, active means inhibition above about 50%; inactive means the rest. This excerpt belongs to a sample that is enriched for actives.

Assay: inhibition of NOD2-driven NF-kB reporter – cell-based, luminescence, uHTS, HEK293 (AID 1566)
Details: HEK293 NOD2/NF-kB luciferase reporter, at 4 µM, stronger effect = higher value
With `CC(=O)Nc1ccc(NC(=O)C2CCC(CNS(=O)(=O)c3cccc4nsnc34)CC2)cc1` (configuration not stated) the inhibition was -8.1% (inactive). With `Cc1cccc(N2CCN(C(=O)C3CCCCC3)CC2)c1C` the inhibition was -34.8% (inactive). With `COc1ccc(-n2c(=O)c(CCC(=O)N(C)Cc3ccccc3C)nc3ccccc32)cc1` the inhibition was 0.2% (inactive). For `COC(C[C@H]1O[C@H]1[C@H](O)[C@H](C)OCc1ccccc1)OC`, the inhibition was 9.8% (inactive). With `Nc1cc(S(=O)(=O)O)cc([N+](=O)[O-])c1O` the inhibition was 8.2% (inactive). In the case of `COc1ccc2oc(=O)c(C(C)=O)cc2c1`, the inhibition is reported as 19.5% (inactive). For `COc1ccc(OCC(=O)N/N=C/c2ccc(N(C)C)cc2)cc1`, the inhibition was -12.2% (inactive). For `CCn1cc(CNC(=O)c2ccc3nc(Cc4ccc(OC)cc4)oc3c2)cn1`, the inhibition was 54.1% (active). In the case of `CC(C)c1ccc(C(C)NCCS(=O)(=O)c2ccc(Br)cc2)cc1` (configuration not stated), the inhibition is reported as -12.3% (inactive). With `Cc1ccc(Oc2nc3ccccn3c(=O)c2/C=C(\C#N)C(=O)NC2CCS(=O)(=O)C2)c(C)c1` (configuration not stated) the inhibition was 0.4% (inactive). In the case of `O=C(O)Cc1sc(NCCc2ccccc2)nc1-c1ccc(F)cc1`, the inhibition is reported as -6.1% (inactive). In the case of `CCCNC(=S)N1CCC(C(=O)c2ccc(OC)cc2)CC1`, the inhibition is reported as 15.3% (inactive). In the case of `N/C(=N\N=C/c1ccc(Br)cc1)N/N=C\c1ccc(Br)cc1`, the inhibition is reported as -5.9% (inactive). For `Cc1nnsc1C(=O)NC1CCCc2c1cnn2-c1ccc(F)cc1F` (configuration not stated), the inhibition was 49.3% (inactive). For `Cc1cc(C(=O)CSc2nncn2C)c(C)n1-c1ccccc1`, the inhibition was -52.4% (inactive). With `CC(C)Cc1nc(N2CCN(C(=O)c3ccco3)CC2)c(C#N)c2c1CCC2` the inhibition was 13.3% (inactive). In the case of `O=C(COc1cccc(Cl)c1)Nc1nc(-c2ccc(S(=O)(=O)N3CCOCC3)cc2)cs1`, the inhibition is reported as -0.1% (inactive). For `Oc1ccc2ccccc2c1N=Nc1nccs1`, the inhibition was 91.9% (active). For `COc1ccccc1CNC(=O)N1CCN(c2ccccc2)CC1`, the inhibition was 8.6% (inactive). With `CCOC(=O)c1c(C)n(C)c2ccc(OCC(O)CN3CCN(C)CC3)cc12` (configuration not stated) the inhibition was -0.5% (inactive). In the case of `Cn1c(=O)oc2cc(S(=O)(=O)N3CCC(C(=O)N4CC=C(c5ccccc5)CC4)CC3)ccc21`, the inhibition is reported as 7.5% (inactive). For `O=C(O)c1ccc(-n2cc(-c3cc4ccccc4oc3=O)[nH]c2=S)cc1`, the inhibition was 27.5% (inactive). For `CN1C(=O)C2(C(C#N)=C(N)N(c3cc(Cl)cc(Cl)c3)C3=C2C(=O)CC(C)(C)C3)c2ccccc21` (configuration not stated), the inhibition was 48.4% (inactive). With `COc1cc(/C=C/C(=O)OCC(=O)NC2CC2)cc(S(=O)(=O)N2CCc3ccccc32)c1OC` the inhibition was 15% (inactive). For `CN(Cc1ccccc1)C(=O)[C@H]1CCC(=O)N1Cc1ccco1`, the inhibition was -2.2% (inactive). With `O=C1OCCC1Sc1nnc(-c2cccnc2)n1-c1ccccc1F` (configuration not stated) the inhibition was 13.6% (inactive). In the case of `COC(=O)C1=C(C)N(CCc2ccc(OC)cc2)C(=O)C1`, the inhibition is reported as -0.9% (inactive).
